Bioassay records (PubChem)
In the library only some 12% were active in any assay of this set; here they are far more common.
Cav32 inh = blocks human Cav3.2 T-type calcium channel. Cav3.2-expressing cells, Fluo-4 calcium fluorescence FDSS; stronger effect = lower value. B-score at 10 µM. actives 4% (n = 100,000);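 active = single-dose well whose peak fluorescence ratio is a statistical outlier from its plate by either plate-standardised score or position-corrected B-score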
DAT uptake mod = modulates human dopamine transporter uptake under cocaine. Q01959. LLC-PK1 hDAT cells, [14C]-dopamine uptake with cocaine IC80; actives deviate in either direction. B-score at 10 µM. actives 1.3% (n = 110,000). AID 449768;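 active = Z score or B-score, a plate-position-corrected score, falls beyond the plate's 99.7% confidence bounds, in either direction; inactive = both scores lie inside the 99.7% bounds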;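 note: scored against the spread of the other compound wells on the same plate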
PostGolgi yeast = growth inhibition of a yeast mutant, post-Golgi transport screen | post-Golgi transport phenotypic cell assay | inhibition, % at 10 µM | actives 0.9% (n = 98,000);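 note: yeast cells grown in 1536-well plates; yeast grown about 18 h at 30C before absorbance read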
PLAP act = human PLAP activation. actives 1.2% (n = 96,000). P05187. purified PLAP enzyme, luminescent substrate read-out; stronger effect = higher value. activation fold at 20 µM; in the data active = activation fold above about 2
PostGolgi ctrl = growth of the yeast control strain, post-Golgi counter-screen. actives 5% (n = 98,000). inhibition, % at 10 µM. efflux-deficient yeast background strain, growth absorbance A615, 16 h
D1 mod = D1 dopamine receptor (human) allosteric modulation; HEK293 D1, CRE-luciferase, dopamine EC30 potentiation; actives deviate in either direction; B-score at 10 µM; P21728; actives 5.9% (n = 58,000);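 active = luminescence count or its row- and column-corrected plate score outside the 99.7% band of the plate's sample wells, on either side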
Target sequence (P21728 whole entry, looked up): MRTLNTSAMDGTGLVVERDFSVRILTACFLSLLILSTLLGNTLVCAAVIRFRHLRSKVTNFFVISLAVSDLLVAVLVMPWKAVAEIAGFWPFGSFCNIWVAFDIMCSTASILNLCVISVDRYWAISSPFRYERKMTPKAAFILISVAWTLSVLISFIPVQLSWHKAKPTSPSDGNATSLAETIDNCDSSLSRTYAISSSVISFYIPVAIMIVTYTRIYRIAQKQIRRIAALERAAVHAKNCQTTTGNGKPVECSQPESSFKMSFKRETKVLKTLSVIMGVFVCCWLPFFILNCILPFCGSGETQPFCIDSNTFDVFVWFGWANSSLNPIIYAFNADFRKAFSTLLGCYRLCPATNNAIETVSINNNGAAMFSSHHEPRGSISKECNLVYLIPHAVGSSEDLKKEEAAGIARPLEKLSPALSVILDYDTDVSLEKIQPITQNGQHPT
Active calls of the source: *; . = not tested or not shown. Cut-off read from the data, not from the text of the source, unless noted: active = inhibition above about 30%; inactive = the rest.

SMILES | Cav32 inh | DAT uptake mod | PostGolgi yeast | PLAP act | PostGolgi ctrl | D1 mod
CCCCS(=O)Cc1ccccc1 (stereo not drawn) | 0.47 | -0.843 | 6.2 | 0.8 | 1.8 | .
CCOC(=O)C1CCCN(c2cc(=O)n(Cc3ccc(F)cc3)c(=O)[nH]2)C1 (stereo not drawn) | 0.206 | -0.294 | . | 1.1 | . | 0.274
COc1ccc(Cn2nnnc2C(C(C)C)N(Cc2ccco2)Cc2cccs2)cc1 (stereo not drawn) | -3.86* | -0.273 | -6.9 | 1 | 4.3 | 0.831
COC(=O)/C(=C/c1cn(C)c2ccccc12)[N+](=O)[O-] | . | . | -10.2 | 0.9 | 2.1 | .
COc1cc(C)c(S(=O)(=O)NCc2cccs2)cc1C | . | . | -6.7 | 1 | 7.8 | 0.188
COC(/C=C/Nc1ccc(OC)cc1)=C(C#N)C#N | -2.81 | -1.3 | 0.2 | 1.1 | 30.8* | .
CCOC(=O)N1CCC2(CC1)C(C#N)=C(N)Oc1c2c(C)nn1-c1cccc(Cl)c1 | -0.24 | 0.997 | -6.6 | 1.4 | 31.1* | 0.968
O=C1CN(C(=O)COC(=O)c2cccc(S(=O)(=O)NCc3ccccc3)c2)c2ccccc2N1 | -5.98* | 0.599 | 3.5 | 0.9 | 8.9 | .
CCOC(=O)c1c(NC(=O)C2c3ccccc3Oc3ccccc32)sc(C(=O)N(CC)CC)c1C | -0.0519 | -0.0326 | 0.5 | 1.1 | 4.3 | .
CCN(c1cccc(C(F)(F)F)c1)S(=O)(=O)c1ccc2c(c1)CCN2C(=O)C1CC1 | -4.7* | -0.67 | 0.2 | 1.2 | 17.5 | 0.781
O=C(CSc1nc2[nH]ncc2c(=O)n1-c1ccccc1)c1ccc2c(c1)OCCO2 | 0.819 | 0.498 | -4.1 | 2.4* | -3.2 | -2.05
COc1ccc(N/C(C)=C2/C(=O)C(=O)N(CCO)C2c2ccc(Br)cc2)cc1 (stereo not drawn) | 0.536 | 1.46 | -5.3 | 1.4 | 6.3 | .
N#CC(C#N)=C/C(C#N)=C(/N)N1CCN(c2ccc(Cl)cc2)CC1 | 0.381 | -0.133 | 47.5* | 1 | 30.6* | .
COc1cccc(-c2cc3nc(-c4ccccc4)cc(N4CCC5(CC4)OCCO5)n3n2)c1 | -2.12 | 1.52 | 0.5 | 1.3 | 5.7 | -0.294
Cc1nc(SCC(=O)NCc2ccco2)[nH]c(=O)c1C | -0.821 | 0.528 | 2.5 | 1 | 20.8 | .
C=CCn1c(CCC(=O)O)ccc1-c1ccccc1 | -0.956 | 0.12 | 5.3 | 1 | 1.7 | 0.0198
CCOC(=O)N1CCN(C(=O)Cn2cc3c(n2)CCCC3)CC1 | 1.03 | -7.86* | -2.1 | 1.1 | -8.8 | -0.545
O=C(Nc1ccc(Cl)cc1)[C@@H]1[C@@H]2C(=O)N(c3ccc(Cl)cc3)C(=O)[C@@H]2[C@H]2C=CC=NN21 | -5.85* | 1.07 | 0.8 | 1.3 | -2.1 | .
Cc1nc2ccccc2c2oc(C(=O)NCc3ccccn3)cc12 | 1.18 | -0.031 | 10.9 | 0.7 | 0.4 | -3.67*
Fc1ccc(OCc2nn3cnnc3s2)cc1 | -0.197 | -0.0683 | -3.0 | 0.9 | 6.5 | -3.98*
Cc1cccc(C)c1N1CCN(c2ccc3nnc(C(F)(F)F)n3n2)CC1 | -0.863 | 0.167 | 18.8 | 1.6 | 47.6* | .
COC(=O)C1=C(C)N(CC2CC2)C(=O)N[C@H]1c1ccccc1 | 0.229 | -0.142 | . | . | . | .
O=C(c1ccc(C#CC2(O)CCCCC2)cc1)N1CCN(C(c2ccccc2)c2ccccc2)CC1 | -5.13* | -0.0384 | 11.7 | 1.7 | 4.7 | .
O=C(Cn1cnc2ccccc2c1=O)N1CCN(Cc2ccccc2)CC1 | 0.129 | 0.000987 | -4.1 | 1 | 4.7 | 0.533
O=C(CSC1=NCCS1)Nc1ccnc2ccccc12 | -1.3 | -0.226 | -4.3 | 1 | -4.3 | -2.57
SMILES | Cav32 inh | DAT uptake mod | PostGolgi yeast | PLAP act | PostGolgi ctrl | D1 mod
C=CCn1c(SCC(=O)Nc2cc3oc4ccccc4c3cc2OC)nnc1-c1cnccn1 | -4.19* | 2.03 | -6.2 | 1.3 | 7.0 | 1.42
CC(=O)c1ccc(NS(=O)(=O)Cc2ccc(Cl)cc2)cc1 | -0.0645 | 3.18* | 22.4 | 1 | 6.4 | .
CC(=O)Nc1ccc2oc(-c3ccccc3Br)nc2c1 | . | . | -1.4 | 1.2 | 10.6 | -2.83*
Nc1c(N2CCOCC2)cc(Cl)c2nonc12 | -0.329 | 0.0577 | 4.4 | 0.8 | 7.2 | -4.83*
CC1CCCN(C/C(O)=C(\C#N)c2nc3ccccc3[nH]2)C1 (stereo not drawn) | 0.671 | -1.5 | -1.7 | 2* | 6.9 | 0.0397
CC(=O)Nc1ccc(S(=O)(=O)NC2=NCN(CCOC(=O)c3ccccc3)CN2)cc1 | 0.246 | -0.00311 | -4.7 | 1.1 | 10.1 | -5.21*
COc1cc(-c2cc(OC)c3c(C)oc(C)c3c(=O)c2)ccc1O | -2.11 | 0.859 | 6.5 | 1.2 | 45.0* | 2.53
CO/N=C(/CS(=O)Cc1ccccc1Cl)c1ccc(Cl)cc1Cl (stereo not drawn) | -3.04 | 0.178 | 0.3 | 1.2 | 30.5* | .
O=C(NCC1CCN(c2ccc(S(=O)(=O)N3CCOCC3)cc2)CC1)c1ccc(Cl)cc1 | -5.42* | 0.96 | -1.4 | 1.6 | 14.9 | .
COc1cc(C(=O)n2nc(C)cc2C)ccc1O | 1.1 | -0.215 | 6.1 | 1.2 | 18.8 | .
CSc1ccccc1NC(=O)Nc1ccc(F)c(Cl)c1 | -1.55 | 0.552 | 0.9 | 0.8 | 13.1 | .
CCCC/C(C)=N/NC(=O)C(=O)NCCc1ccccc1 | -1.04 | -0.0191 | 5.1 | 1 | 18.3 | .
COc1ccc(N/C(N)=N/c2nc(CSc3ccc(Cl)cc3)cc(=O)[nH]2)cc1 | -0.00528 | -0.161 | 0.2 | 2* | -0.1 | .
COC(=O)c1sccc1-c1ccc(/C=N/OC(=O)c2ccccc2)o1 | 0.389 | -0.139 | 4.0 | 0.9 | 15.9 | .
Cc1cc(C)c(C)c(S(=O)(=O)N2C(=S)NC(=O)C2CC(C)C)c1C (stereo not drawn) | -1.53 | -0.42 | 1.3 | 1.1 | 33.0* | .
Fc1cccc(-c2cc3nc4c(c(N5CCN(c6cnccn6)CC5)n3n2)CCCC4)c1 | . | . | . | . | . | 0.299
N#Cc1cnn(-c2nc(SCc3ccccc3)nc3sc4c(c23)CCCC4)c1N | -4.99* | 0.514 | 13.8 | 0.9 | 34.1* | .
O=C(CSc1nc(Cc2ccccc2)nc2ccccc12)Nc1nc2c(s1)CCCC2 | -4.75* | 0.759 | 13.4 | 1.5 | 40.4* | .
Cn1c(=O)c2c(nc(SCC(=O)OCc3ccccc3)n2C)n(C)c1=O | 0.753 | 1.21 | 0.3 | 1.1 | 33.9* | -0.672
Cc1ccc(C(c2nnnn2C(C)(C)C)N(Cc2ccco2)Cc2cccs2)cc1 (stereo not drawn) | -5.14* | 0.519 | 11.2 | 1 | 7.8 | -2.18
O=C(N/N=C/c1ccccc1Br)c1ccc(CSc2cccc3cccnc23)cc1 | -5.22* | 1.57 | -5.4 | 1.3 | 2.2 | .
Cc1ccc(C2C(C#N)=C(N)Oc3n[nH]c(-c4cccs4)c32)cc1 (stereo not drawn) | 1.17 | -0.11 | . | . | . | .
CCCCNC(=O)c1cc2n(n1)C(C(F)(F)F)CC(c1ccccc1)N2 (stereo not drawn) | -0.0101 | 0.464 | 1.1 | 0.8 | 34.9* | .
COc1ccc(N/C(=C(/C(Cl)=C(Cl)Cl)[N+](=O)[O-])n2nnc3ccccc32)cc1OC | -0.336 | -0.377 | -3.0 | 1 | 6.2 | .
Cc1ccc(NC(=O)C2C(c3ccccc3)C=CC(c3ccccc3)C2C(=O)O)cc1 (stereo not drawn) | -3.01 | -0.105 | 2.1 | 1.4 | 5.6 | .
CCCC1CCC(c2nc(-c3cccnc3)no2)CC1 (stereo not drawn) | -0.179 | -0.714 | -5.9 | 1.1 | 6.2 | -0.445
